TDP1 cell CPT = growth inhibition of DT40 Tdp1-/-;hTDP1 cells with camptothecin (screen for TDP1 inhibitors). chicken DT40 Tdp1-/-;hTDP1 cells + 20 nM CPT, ATP luminescence, 48 h. Potency, µM (series often up to 46.2 µM), for the others: at the top dose activity change, negative = growth inhibition, actives largely listed as inhibitors. hit rate 12% among 420,000; note: potency is the fitted concentration of half-maximal effect; nearly all actives have a fitted effect of over 55% in size
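Chicken DT40 Tdp1-/- cells stably complemented with human TDP1 were seeded at 400 cells/well in medium containing 20 nM camptothecin, exposed to pin-transferred compounds, and grown at 37 °C for at least 48 hr. Viability was read as ATP luminescence.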
HT1080 IDH1KD tx = toxicity to HT-1080 IDH1 knockdown cells (counter line); HT-1080 IDH1 knockdown viability, ATP luminescence, 48 h; Potency, µM (titrated, usually from 46.1 µM), for the others: at the top dose activity, negative = toxicity, usual class: cytotoxic; hit rate 2% among 360,000; AID 686971;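 note: potency is the fitted concentration of half-maximal effect; 0% = DMSO wells and -100% = cell-free medium wells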
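Viability of IDH1-knockdown HT-1080 fibrosarcoma cells was assessed by CellTiter-Glo after 48 h at 37 °C with titrated compound; concentration-effect curves were classified by fit quality and response size.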
IL1B secr inh = inflammasome signaling inhibition, IL-1 beta readout. THP-1 LPS/ATP IL-1B secretion, AlphaLISA, 16 h; stronger effect = lower value. activity change, % at 57.5 µM. hit rate 4.7% among 360,000; in the data active = activity change below about -50%; inconclusive = mostly about -30% to -49%
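THP-1 cells pretreated 1 hr with compounds (up to 57.5 uM final), then stimulated with LPS (250 ng/mL final) plus ATP (1.25 mM final); secreted IL-1B measured by AlphaLISA after 16 hr, decreased signal indicating inhibition.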
HT1080NT lethal = kills 2HG-producing HT-1080-NT fibrosarcoma cells | HT-1080-NT fibrosarcoma viability, CellTiter-Glo ATP luminescence, 48 h | Potency, µM (doses to about 46.1 µM), without a hit: top-dose activity, negative = less viability, hits mostly cytotoxic | hit rate 1.6% among 360,000 | AID 686970;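 note: NT is the 2HG producing partner of a matched IDH1 knockdown line; potency is the fitted concentration of half-maximal effect; 0% = DMSO-treated cells and -100% = media-only wells without cells; nearly all actives have a fitted effect of over 55% in size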
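HT-1080-NT; 750 cells/well; 5% FBS RPMI; 48 h compound, 37 degrees C; CellTiter-Glo luminescence; curve fitting and curve-class assignment.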
TDP1 cell noCPT = qHTS for Inhibitors of human tyrosyl-DNA phosphodiesterase 1 (TDP1): qHTS in cells in absence of CPT; DT40 Tdp1-/- hTDP1 cells, no CPT, ATP luminescence, 48 h; Potency, µM (top dose mostly 46.2 µM), inactives show at the top dose activity change, negative = growth inhibition, usual class: inhibitors; hit rate 15% among 420,000; AID 686978, 2013; note: potency is the fitted concentration of half-maximal effect; nearly all actives have a fitted effect of over 55% in size
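Readout: luminescence from CellTiter-Glo after 30 min in the dark at RT. Cells: DT40 Tdp1-/- with stable hTDP1, 400/well. Exposure: compounds alone, ≥48 hr, 37 °C.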
Numbers without * were called inactive; u = inconclusive; x = not tested or not shown. The list is not random: actives were taken first. Their share in the collection is about 19%. Unless noted, calls come from the whole dose curve; as a rule, active = well fitted curve in the direction sought with a large enough effect; inconclusive = small, poorly fitted or top-dose-only effect, or another doubt; inactive = no such curve, though single readings can be large; an effect the other way counts as inactive or inconclusive. Unless noted, % is set by controls: 0 for no effect and ±100 for the full control effect.

SMILES	TDP1 cell CPT	HT1080 IDH1KD tx	IL1B secr inh	HT1080NT lethal	TDP1 cell noCPT
COC(=O)c1ccc(CSc2nc3ccccc3c(=O)n2CC(C)C)o1	u	-13%	6	-12%	u
COc1cccc(CNCc2ccc(OC)cc2OC)c1	u	-4%	-57*	2%	u
COc1cccc(/C=N/N2CCN(c3ccncc3S(=O)(=O)N3CCCCC3)CC2)c1	u	16%	-12	18%	2.6µM*
O=C(c1ccc2c(c1)N(Cc1cccc(Cl)c1)C(=O)c1ccccc1S2(=O)=O)N1CCc2ccccc21	2.1µM*	x	x	x	1.6µM*
CSc1ccc(/C=C(\C#N)C(=O)NC2CCCCC2C)cc1 (stereo not given)	u	u	-120*	u	10µM*
CC(C)(C)n1nc2c(c1NC(=O)c1c(F)cccc1F)CS(=O)(=O)C2	-5%	2%	0	1%	7%
c1cnc(N2CCN(c3nc4ccccc4n4cnnc34)CC2)nc1	-12%	5%	-11	2%	-22%
Cc1ccc(S(=O)(=O)N/N=C/c2ccc3nccnc3c2)cc1	u	3%	0	5%	u
OC(CN1CC=C(/C=C/c2ccc(Br)cc2)CC1)c1ccccc1 (stereo not given)	u	u	-73*	u	u
O=C(Nc1ccc(Oc2ccc(NC(=O)Nc3ccccc3Cl)cc2)cc1)Nc1ccccc1Cl	18µM*	-17%	-8	-1%	21µM*
CCOc1ccc(-c2cn3c(n2)sc2cc(C(=O)NC4CCCc5ccccc54)ccc23)cc1 (stereo not given)	12µM*	x	x	x	5.2µM*
COC(=O)c1cccc(NC(=O)N(C)CCc2c(C)nn(C)c2C)c1	0%	x	x	x	-3%
CCCCCCCOc1ccc(C2CC(=O)N(C)C2=O)cc1 (stereo not given)	-2%	-19%	-76*	-9%	u
CCOc1ccc(-c2cc(N3C(=O)Nc4ccccc4N3O)n[nH]2)cc1	12%	21µM*	0	16µM*	-13%
CCCCc1oc2ccccc2c1C(=O)c1cc(I)c(N(CC)CCOCC)c(I)c1	7.1µM*	x	x	x	4.5µM*
Cc1sc2ncnc(N3CCCCC3C)c2c1C (stereo not given)	u	-17%	48	-20%	u
O=C(c1ccc(S(=O)(=O)N2CCCCC2)cc1)N1CCN(CCN2C(=O)c3cccc4cccc(c34)C2=O)CC1	13µM*	-3%	-3	3%	12µM*
CCN1CCN(C(=O)c2ccccc2N(Cc2ccccc2)S(=O)(=O)c2ccc(C)cc2)CC1	u	-11%	-68*	-17%	16µM*
COc1cc(S(=O)(=O)Nc2cccc(C)c2)ccc1NC(=O)c1ccncc1	u	-18%	-11	-7%	13µM*
Cc1cc(C)n2nc(CNS(=O)(=O)c3ccc(F)cc3)nc2n1	-2%	9%	9	0%	u
Cc1ccc(C(=O)Nc2c(C)cc(C)c3cccnc23)cc1	u	-5%	7	5%	16µM*
COc1ccc(Cl)cc1N1C(=O)[C@@H]2C[C@H]1CN2Cc1nc2ccccc2nc1C	5%	x	x	x	-20%
COCCn1c(=O)c(-c2ccc(F)cc2)nc2cnc(N(C)C)nc21	-13%	x	x	x	-14%
O=C(Cn1cnc2cc([N+](=O)[O-])ccc2c1=O)Nc1ccccc1-c1ccccc1	23µM*	0%	0	0%	u
COc1cc(/C=N\n2nnnc2N)ccc1OCc1ccc(F)cc1	-8%	-25%	-21	-22%	-20%
SMILES	TDP1 cell CPT	HT1080 IDH1KD tx	IL1B secr inh	HT1080NT lethal	TDP1 cell noCPT
O=C1CN(C(=O)CSc2nc3ccccc3c(=O)n2Cc2ccc(F)cc2)c2ccccc2N1	-28%	-25%	-71*	-25%	u
Cc1ccc(C2=N/C(=C\c3cccc(F)c3)C(=O)O2)cc1	-20%	14%	5	12%	7%
CCOC(=O)c1c(NC(=O)COC(=O)CCOc2ccccc2C)sc(C(=O)NC)c1C	23µM*	-3%	-2	-3%	u
CCC(C)c1ccc(S(=O)(=O)Nc2cccnc2)cc1 (stereo not given)	u	u	34	-9%	29µM*
Cc1ccsc1C(=O)N1CCC1(C)C(=O)NS(=O)(=O)c1ccc(Br)cc1 (stereo not given)	6%	6%	17	10%	-2%
COc1ccc(CN(C(=O)CSc2nnc(-c3ccccc3F)o2)c2ccc(F)cc2)cc1	18µM*	-1%	11	-22%	13µM*
CCOc1ccc(C2CC=C(C(C)=O)CN2S(=O)(=O)c2ccc(C)cc2)cc1 (stereo not given)	23µM*	u	-3	-11%	23µM*
O=C(/C=C/c1cccs1)c1cc(Br)ccc1OC(=O)N1CCOCC1	u	u	-98*	21µM*	u
CCCCCN(C(=O)CCC(=O)OCc1ccc(C(C)C)cc1)c1c(N)n(CCCC)c(=O)[nH]c1=O	23µM*	-14%	-15	-6%	16µM*
CC1CN(S(=O)(=O)c2cccc(C(=O)OCC(=O)NCc3ccccc3)c2)CC(C)O1 (stereo not given)	u	1%	14	-2%	u
Cc1ccc(N(Cc2ccccc2)C(=O)c2cccc(S(=O)(=O)N3CC(C)OC(C)C3)c2)cc1 (stereo not given)	21µM*	-6%	-29	-12%	16µM*
CCOC1=C2CN(S(=O)(=O)c3ccc(C)cc3)[C@@H](c3cccs3)C[C@H]2[C@H]2C(=O)N(c3ccccc3)C(=O)[C@H]2C1	2%	17%	6	10%	12%
COc1cccc2c(=O)n(CC(=O)Nc3ccccc3)ccc12	4%	-1%	6	0%	-20%
O=[N+]([O-])c1cccnc1N1CCN(Cc2ccc3c(c2)OCO3)CC1	u	1%	-16	-6%	-28%
O=C(Cc1cccc2ccccc12)NN=Cc1ccc2c(c1)CCC2	u	-1%	1	-2%	21µM*
COc1ccc(/C=C/C(=O)c2cc(Cl)ccc2O)c(OC)c1	u	-16%	-100*	-8%	u
CCCCNC(=O)C1(C)CCN1C(=O)c1ccc(F)c(C)c1 (stereo not given)	-28%	14%	-3	24%	u
CC1CCC(NC(=O)c2ccc3c(c2)N(Cc2cccc(Cl)c2)C(=O)c2ccccc2S3=O)CC1 (stereo not given)	-26%	x	x	x	-23%
O=C(Cn1cncn1)NCc1ccc(Cl)cc1	-9%	21%	-4	2%	-12%
CCOc1ccc2nc(SCC(=O)Nc3ccc(F)cc3)nc(-c3ccccc3)c2c1	-5%	x	x	x	-1%
COC(=O)CC1Oc2ccc(Cl)cc2-n2cc(-c3ccccc3)nc21 (stereo not given)	21µM*	x	x	x	13µM*
COCCn1c(SCC(=O)Nc2cccc(OC)c2)nc2c(oc3ccccc32)c1=O	5.8µM*	1%	-5	-14%	7.3µM*
Cc1cccc(NC(=S)N/C(=N/S(=O)(=O)c2ccccc2)c2ccccc2)c1	-2%	15%	0	-6%	u
Cc1cccc(OCC(=O)Nc2c(C)ccc3nsnc23)c1C	15µM*	x	x	x	u
CCCOC(=O)CSc1nnc2ccc3ccccc3n12	-1%	x	x	x	-9%

Assay outcomes (PubChem BioAssay)
